For 40 compounds, growth results are on record in PubChem BioAssay (NCI).

This is part of a sample that, as a whole, favours compounds with a hit. Of some 83,000 tested, about 20% had one in any assay.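 Activity criterion: percent growth below 10, measured after cells in 96-well plates were exposed to a single compound concentration for 48 hours.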 Calls of active or inactive are those of the source.

For the assay, the system named is RXF 393 renal. The experiment in a line: NCI-60 one-dose screen, 48 h (100 = growth as untreated, 0 = no growth, -100 = all killed). The note with it: 10 µM unless noted.
With `C=C(C)[C@@H]1CC[C@]2(C(=O)NCCNCCN)CC[C@]3(C)[C@H](CC[C@@H]4[C@@]5(C)C/C(=C/c6ccncc6)C(=O)C(C)(C)[C@@H]5CC[C@]43C)[C@@H]12`, the growth is 103% (inactive).

Take `CS(=O)(=O)C1=CN(CCO)C(=O)N2CCCN=C12`: the growth is 106% (inactive). Regarding `Cc1ccc(Sc2nnc(/N=C3\C(=O)Nc4ccccc43)s2)cc1`, the growth was 120% (inactive). `CCOc1nc(-c2ccccc2)cc2c(O)c(C(=O)NN)[nH]c(=O)c12`: the growth was 108% (inactive). Regarding `O=C1Nc2ccc(Br)cc2/C1=N/c1n[nH]c(=S)s1`, the growth was 109% (inactive). To `CCCCCCCCCCCCCCCC(N)c1ccccc1` (stereo not given) belongs -89.4% (active); to `CCc1n(Cc2ccc3ccccc3c2)cc[n+]1Cc1ccc2ccccc2c1`, 1.07% (active). As to `Cc1ccc(-c2nc(N3CCNCC3)c3oc(-c4ccccc4)nc3n2)cc1`, the growth was -74.1% (active).

As for `O=C(OCc1ccc2cccc(O)c2n1)N1CCN(C(=O)c2cc3cc(F)ccc3[nH]2)CC1`, the growth was -93.1% (active). On to `CN1CCN(Cc2ccc(NC(=O)c3cncc(C#Cc4cnc(N)c5ccccc45)c3)cc2C(F)(F)F)CC1`, for which the growth was -96.2% (active).

For the compound `CO/N=C(/C)c1ccc(NC(=O)CSc2nnc(-c3ccncc3)n2-c2ccccc2)cc1`, the growth is 4.02% (active). In the case of `CC(=O)OC[C@]12CCC(C)(C)C[C@H]1[C@@]1(O)[C@H](O)C[C@@H]3[C@@]4(C)CCCNC(C)(C)[C@@H]4CC[C@@]3(C)[C@]1(C)CC2`, the growth is 117% (inactive). Consider `COc1cc(-n2cc(-c3cc(O)c(C/C=C(\C)CCC=C(C)C)c(O)c3)nn2)cc2c1O[C@]1(C)CC[C@@H](O)C(C)(C)[C@H]1C2`, for which the growth is -60.6% (active). As for `CC(=O)c1cc(O)c2ccccc2c1O`, the growth was 111% (inactive).

On to `CC[C@]12C=CCN3CC[C@@]4(c5cc(NC(=O)CCC(=O)OCc6cn(Cc7ccc(F)cc7)nn6)c(OC)cc5N(C)[C@H]4[C@@](O)(C(=O)OC)[C@@H]1OC(C)=O)[C@@H]32`, for which the growth is 103% (inactive). On to `Cc1nn(-c2ccccc2)c(Oc2ccccn2)c1-c1nc2ccccc2s1`, for which the growth is 86.1% (inactive). As to `O=C(Cn1c2c(c3ccccc31)CCCC2)Nc1ccc(-c2nc3ccccc3s2)cc1`, the growth is 105% (inactive). On to `N#Cc1c(N)nnn1Cc1cc(=O)oc2c1ccc1ccccc12`, for which the growth is 104% (inactive).

`O=C1N[C@@H]2NC(=[N+]3CCOCC3)N[C@@H]2N1`: the growth was 116% (inactive). In the case of `CCN1C(=O)N(CC)C2C1NN=c1s/c(=C\c3ccc(Cl)cc3Cl)c(=O)n12` (stereo not given), the growth is 61.1% (inactive). In the case of `CC1=C(Nc2ccc(N3CCN(C)CC3)cc2)C(=O)c2cncnc2C1=O`, the growth was 118% (inactive).

In the case of `O=c1oc2ccccc2cc1C1=NN=C(SCc2ccccc2)SC1`, the growth is 109% (inactive). With `O=C(O)CNC1=C(Cl)C(=O)c2ccccc2C1=O`, the growth was 128% (inactive). For the compound `N#CC1=C(c2ccc(Cl)cc2)Nc2c(c(-c3ccc(Cl)cc3)nn2-c2ccccc2)C12C(=O)Nc1ccc(Cl)cc12` (stereo not given), the growth is 21.3% (inactive). `C=C(C)[C@@H]1CC[C@]2(C(=O)O)CC[C@]3(C)[C@H](CC[C@@H]4[C@@]5(C)C[C@@H](Cc6cn(CCO[C@@H]7O[C@H](COC(C)=O)[C@H](OC(C)=O)[C@H](OC(C)=O)[C@H]7OC(C)=O)nn6)[C@H](O)C(C)(C)[C@@H]5CC[C@]43C)[C@@H]12`: the growth was 77.5% (inactive).

As to `Cc1ccc(NC(=S)NNC(=S)NNc2ccccc2)cc1C`, the growth is 96.3% (inactive). On to `CCC(C)N(c1ccc(Cl)cc1)c1nc(-c2ccc(Br)cc2)cs1` (stereo not given), for which the growth was 121% (inactive).

Regarding `c1ccc(CNc2c3ccccc3nc3ccccc23)cc1`, the growth was 41.9% (inactive).

For the compound `C=C(C)[C@@H]1CC[C@]2(C(=O)NCC#CCN3CCN(C)CC3)CC[C@]3(C)[C@H](CC[C@@H]4[C@@](C)(CCC#N)[C@H](C(=C)C)CC[C@]43C)[C@@H]12`, the growth was 39.8% (inactive). Consider `O=C1C(Cl)=C(Nc2ccc(O)cc2)C(=O)N1Cc1ccc(Cl)cc1`, for which the growth was 64.3% (inactive).

For the compound `O=Cc1ccc([N+](=O)[O-])s1`, the growth was 123% (inactive). For `COc1cc(/C=C\c2cc(/C=C\c3ccc(O)c(OC)c3)n(C(=O)COc3ccc(Cl)cc3Cl)n2)ccc1O` the value was -9.98% (active); for `CC1(c2ccccc2O)NN=C(/N=C/c2cccc([N+](=O)[O-])c2)N1C(Cc1c[nH]c2ccccc12)C(=O)O` (stereo not given), 90.9% (inactive). As for `COC(=O)CNC(=O)[C@H](Cc1ccccc1)NCc1ccncc1`, the growth is 112% (inactive). Regarding `O=C(Nc1cccnc1Nc1ccc(F)cc1)c1cn(Cc2cccc(Oc3ccccc3)c2)nn1`, the growth is 74.2% (inactive).

For the compound `COc1ccc(-c2cn(-c3cc(OC)c(OC)c(OC)c3)c(=O)n2C(C)=O)cc1`, the growth was 109% (inactive). For `COc1ccc(-c2nnc3n(C)c(=O)c4ccccc4n23)cc1N`, the growth was -10.5% (active). As for `CCN(CC)c1ccc(/C=C/C(=O)c2ccc(Nc3nc(Nc4ccccc4)nc(Nc4ccccc4)n3)cc2)cc1`, the growth is 10.6% (inactive). As for `COP(=O)(OC)C(C)(C)CC(=O)CC(C#N)(C#N)C(C#N)C#N`, the growth was 97.8% (inactive). For the compound `N#CC1CCc2c(c(-c3cn[nH]c3C(F)(F)F)nc3c(F)cc4[nH]ncc4c23)C1` (stereo not given), the growth was 21.7% (inactive).
